# From PubChem BioAssay (Tox21)
# Results filed as inconclusive are left out. Values without a mark were called inactive. Calls of active or inactive are those of the source. Calls come from the whole dose curve; as a rule, active = well fitted inhibition curve with a large enough effect in the signal ratio in the repeat runs, with a control signal flat; inconclusive = weak or mixed curves, or effect the other way; inactive = flat fitted curve, though single readings scatter; the % refers to the signal ratio. Peptide text beside a SMILES is read from it.
# Target: D(2) dopamine receptor (Homo sapiens) (UniProt P14416)
# Test: Dopamine D2 receptor (DRD2) small molecule antagonists, cell-based qHTS assay (AID 1963595)
# Details: HEK293-DRD2 cAMP HTRF antagonist mode; series mostly up to 92.4 µM; activity change, negative = inhibition: at the top concentration
# Excerpt: National Center for Advancing Translational Sciences [NCATS]
# Division of Preclinical Innovation [DPI]
# U.S. Environmental Protection Agency [EPA]
# National Institutes of Environmental Health Sciences [NIEHS]
# National Toxicology Program [NTP]
# U.S. Food and Drug Administration [FDA]
# DRD2 is the D2 subtype of the dopamine receptor, which is coupled to Gi subtype of G protein-coupled receptor. This G protein-coupled receptor inhibits adenylyl cyclase activity. The DRD2-HEK293 cell line stably expressing D2 dopamine receptor can be used for screening agonists and antagonists of interactions between D2 and its ligands. The Hek293-DRD2 cAMP assay is based on HTRF technology. It measures changes of cAMP accumulation in response to Gi coupled GPCR activation or inhibition.
# Tox21 Assay Protocol Summary:
# DRD2-Hek293 cells were dispensed at 600 cells/3uL/well in 1536-well white plates using a Multidrop Dispenser. After the assay plates were incubated at a 37 C/5% CO2 incubator for 24 h, 1 uL of Ro20-1724 at final concentration of 0.1 mM was transferred to the assay plate by a Flying Reagent Dispenser. Following Ro20-1724 addition, 23 nL of compound dissolved in DMSO, positive controls or DMSO only was added to the assay plates via Wako pintool station. The assay plates were incubated at room temperature for 10 min. Next, 1 uL of mixture of NKH477 (final concentration at 200 nM) and quinpirole (final concentration at 12 nM) was added into the plates. After the assay plates were incubated at room temperature for an additional 30 min, 2.5 ul/well of cAMP-d2 and 2.5 ul/well of anti-cAMP-cryptate were added respectively into the assay plates using a Flying Reagent Dispenser. The plates were incubated at room temperature for 1 h. The fluorescence intensity in the plates was measured at 340 nm excitation and 665 & 620 nm emission by an Envision plate reader.
# % is set by controls: 0 for no effect and ±100 for the full control effect; potency is the fitted concentration of half-maximal effect.
# D(2) dopamine receptor (Homo sapiens), sequence (P14416 whole entry, looked up): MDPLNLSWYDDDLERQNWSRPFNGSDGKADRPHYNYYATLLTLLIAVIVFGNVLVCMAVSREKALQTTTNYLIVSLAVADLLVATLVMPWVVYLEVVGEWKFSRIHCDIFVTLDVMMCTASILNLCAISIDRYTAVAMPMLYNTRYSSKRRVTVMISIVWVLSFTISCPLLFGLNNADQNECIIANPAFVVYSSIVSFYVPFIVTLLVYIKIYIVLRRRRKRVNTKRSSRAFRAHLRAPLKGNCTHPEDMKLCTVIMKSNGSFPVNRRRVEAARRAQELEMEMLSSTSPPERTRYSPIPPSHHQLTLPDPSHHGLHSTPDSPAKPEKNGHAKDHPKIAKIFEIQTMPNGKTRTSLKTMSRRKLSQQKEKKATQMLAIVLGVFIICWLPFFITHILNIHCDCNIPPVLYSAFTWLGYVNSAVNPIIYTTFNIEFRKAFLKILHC
SMILES,"activity change, negative = inhibition",Potency
O=C(O)CNC(=O)c1ccc([N+](=O)[O-])cc1,2.59%,–
CNC(=O)c1c(I)c(NC(=O)CCCCC(=O)Nc2c(I)c(C(=O)O)c(I)c(C(=O)NC)c2I)c(I)c(C(=O)O)c1I,23.7% [at 42.5 µM],–
CC1CCCCC1,-1.43%,–
CC1COc2c(N3CCN(C)CC3)c(F)cc3c(=O)c(C(=O)O)cn1c23 (stereo not given),9.61% [at 42.5 µM],–
CC1=C(CC=O)C(C)(C)CCC1,8.17%,–
CC(C)[N+](C)(C)CC(O)COc1cccc2ccccc12 (stereo not given),6.35% [at 42.5 µM],–
CC(=O)N[C@@H](CO)C(=O)N[C@@H](CC(=O)O)C(=O)N[C@@H](CCCCN)C(=O)N1CCC[C@H]1C(=O)O (Ac-SDKP-OH),15.7% [at 42.5 µM],–
Cc1ccnc(N)c1,-16.8%,–
CCCCC(CC)COC(=O)COc1ccc(Cl)cc1Cl (stereo not given),-5.35%,–
C[Si](NC1CCCCC1)(NC1CCCCC1)NC1CCCCC1,-14.8%,–
COc1cc(O)cc(O)c1,10.8% [at 42.5 µM],–
Cc1cc(-n2nc3ccc(Cl)cc3n2)c(O)c(C(C)(C)C)c1,-14.4% [at 42.5 µM],–
O=C(c1ccc(O)cc1)c1ccc(O)cc1,-3.84%,–
O=S(=O)(Cl)c1c(Cl)cccc1Cl,0.131%,–
COc1ccc(C(=O)Nc2nc3ccccc3c(NCc3ccccc3)c2C#N)cc1,12.8%,–
O=C1OC(O)C(C(Cl)Cl)=C1Cl (stereo not given),8.32%,–
O=C(O)Cc1sc(-c2ccccc2)nc1-c1ccc(Cl)cc1,4.17% [at 42.5 µM],–
NC(=O)Nc1ccc(Cl)c(Cl)c1,9.11%,–
CC(=O)NO,-3.68% [at 42.5 µM],–
CC(C)(C)NCC(O)COc1cccc2c1C[C@H](O)[C@H](O)C2 (stereo not given in full),-7.26% [at 42.5 µM],–

SMILES,"activity change, negative = inhibition",Potency
O=S(O)O,-0.433% [at 18.9 µM],–
O=C1NCN(c2ccccc2)C12CCN(CCCC(c1ccc(F)cc1)c1ccc(F)cc1)CC2,–,33.5 nM (active)
CS(=O)(=O)c1ccc([C@@H](C[C@H]2CCC(=O)C2)C(=O)Nc2cnccn2)cc1Cl,-10.3%,–
Oc1ccccc1C=NCc1ccccc1,2.95% [at 42.5 µM],–
CCOC(=O)CCc1ccccc1,-1.26%,–
CCN1CCN(c2cc3c(cc2F)c(=O)c(C(=O)O)cn3C2CC2)CC1,-1.96% [at 42.5 µM],–
CCOc1ccccc1O,3.02%,–
CC(C)(C)NSc1nc2ccccc2s1,-1.19%,–
NC1CCN(c2cccc(Cl)n2)CC1,-1.1% [at 42.5 µM],–
CN=C(NC#N)NCCSCc1csc(N=C(N)N)n1,12% [at 42.5 µM],–
Cc1cc(CCCOc2c(C)cc(-c3noc(C(F)(F)F)n3)cc2C)on1,2.21% [at 42.5 µM],–
CCCCCCCCCCCCCCCCCC#N,-0.293%,–
CC(=O)C1CCCCC1=O (stereo not given),-0.857%,–
C[Si]1(C)N[Si](C)(C)N[Si](C)(C)N1,-0.165%,–
COCCOCC(OC)OC,12.9% [at 42.5 µM],–
Nc1cccc(S(=O)(=O)O)c1,1.48%,–
CC[N+](CC)(CCNC(=O)C(=O)NCC[N+](CC)(CC)Cc1ccccc1Cl)Cc1ccccc1Cl,-0.927% [at 42.5 µM],–
CCCC(C)C(=O)OCC (stereo not given),-0.185%,–
CCCCc1ccc2c(n1)[C@@H](c1ccc(OC)cc1C[C@H](C)C(=O)O)[C@H](C(=O)O)[C@H]2c1ccc2c(c1)OCO2,0.421%,–
Cc1ccccc1N1C(=O)c2cc(S(N)(=O)=O)c(Cl)cc2NC1C (stereo not given),14.1% [at 42.5 µM],–
